In PubChem BioAssay (NCATS):
Results filed as inconclusive are left out. A call without a number means that no potency is given here. The source made the active and inactive calls. Calls follow the shape of the dose curve; as a rule, active = well fitted inhibition curve with a large enough effect; inconclusive = small, poorly fitted or top-dose-only effect; inactive = flat fitted curve, though single readings scatter.

How the values were obtained:
Assay in all cases: qHTS profiling for inhibitors of Plasmodium falciparum proliferation (AID 504749); also: nearly all actives have a fitted effect of over 60% in size
Settings in all cases: P. falciparum in erythrocytes, SYBR Green DNA, 72 h; series mostly up to 28.7 µM
CP315 = tested on: CP315
Method in brief: (§1)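 Fluorescence of SYBR Green-bound parasite DNA, read at 485/535 nm, served as the growth measure. Infected erythrocytes were cultured with compound 72 h; artemisinin (0.29 uM) and DMSO wells defined the normalization range.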

CP325 = tested on: CP325
Method in brief: as §1

CP329 = tested on: CP329
Method in brief: as §1

DFO2036 = tested on: DFO2036
Method in brief: as §1

DIV17 = tested on: DIV17
Method in brief: as §1

DIV30 = tested on: DIV30
Method in brief: as §1

Dd2 = tested on: Dd2
Method in brief: as §1

DIV14 = tested on: DIV14
Method in brief: as §1

ECU = tested on: ECU
Method in brief: as §1

CP335 = tested on: CP335
Method in brief: as §1
Potency is read from the fitted curve at half-maximal effect.

| SMILES | Potency (CP315) | Potency (CP325) | Potency (CP329) | Potency (DFO2036) | Potency (DIV17) | Potency (DIV30) | Potency (Dd2) | Potency (DIV14) | Potency (ECU) | Potency (CP335) |
| --- | --- | --- | --- | --- | --- | --- | --- | --- | --- | --- |
| OC(c1ccccc1)(c1ccccc1)C1CN2CCC1CC2 (stereo unspecified) | inactive | inactive | inactive | inactive | 3.79 µM (active) |  |  |  |  |  |
| CCC1(c2ccccc2)C(=O)NC(=O)N(C)C1=O (stereo unspecified) | inactive | inactive | inactive | inactive |  | inactive | inactive |  |  |  |
| Oc1cccc[c]1[Hg][Cl] |  | 12 µM (active) | 9.53 µM (active) | 5.62 µM (active) | 5.36 µM (active) | 9.53 µM (active) | 2.51 µM (active) | 4.78 µM (active) | 3.55 µM (active) |  |
| C[C@H]1CCC[C@H](O)CCCCCc2cc(O)cc(O)c2C(=O)O1 | inactive | inactive | inactive | inactive |  | inactive | inactive |  |  | inactive |
| CN1C2CCC1CC(OC(c1ccccc1)c1ccc(Cl)cc1)C2 (stereo unspecified) |  | 9.53 µM (active) | 13.5 µM (active) | 11.2 µM (active) | 7.57 µM (active) | 7.57 µM (active) | 10 µM (active) | 7.57 µM (active) | 6.31 µM (active) | 6.01 µM (active) |
| O=C1CN=C(c2ccccc2)c2cc(Cl)ccc2N1CC1CC1 | inactive | inactive | inactive | inactive |  | inactive | inactive | inactive | inactive |  |
| c1ccc(C2(N3CCCC3)CCCCC2)cc1 |  |  |  | 10 µM (active) | 15.1 µM (active) |  | 12.6 µM (active) | 12 µM (active) |  | 10.7 µM (active) |
| CN1CCCC(=C(c2cccs2)c2cccs2)C1 | inactive |  |  |  | 6.75 µM (active) |  | 11.2 µM (active) |  | inactive |  |
| CN1[C@@H]2CC[C@H]1CC(OC1c3ccccc3CCc3ccccc31)C2 (stereo partly specified) | inactive | inactive | inactive |  | 1.81 µM (active) | inactive |  | 1.81 µM (active) | 3.55 µM (active) | inactive |
| COc1ccc2c(c1OC)C(=O)OC2C1c2cc3c(cc2CCN1C)OCO3 (stereo unspecified) |  |  |  | inactive |  |  | inactive |  | inactive |  |
| C=CCN=C=S |  | inactive |  | inactive |  |  | inactive | inactive | inactive | inactive |
| O=c1c2ccccc2[se]n1-c1ccccc1 | inactive | inactive | inactive |  |  | inactive |  |  |  |  |
| C[C@@H](Cc1ccccc1)NCCC(c1ccccc1)c1ccccc1 | inactive | inactive | inactive | inactive | 2.56 µM (active) |  |  | 3.22 µM (active) | 3.55 µM (active) |  |
| CC12NC(Cc3ccccc31)c1ccccc12 (stereo unspecified) | inactive | inactive |  |  |  | inactive | 11.2 µM (active) |  | inactive |  |
| O=[N+]([O-])c1ccccc1 | inactive | inactive | inactive | inactive | inactive | inactive | inactive | inactive | inactive |  |
| CCCN1CCCC2Cc3[nH]ncc3CC21 (stereo unspecified) |  |  |  | inactive |  |  | inactive |  | inactive |  |
| O=C/C=C/c1ccccc1 | inactive | inactive | inactive | inactive | inactive | inactive | inactive | inactive | inactive |  |
